Measured values: PubChem BioAssay AID463173 (ICCB-Longwood Screening Facility, Harvard Medical School, 2010)
In all, about 52,000 compounds went through this assay and about 4,300 (8.3%) were called active. The full list was thinned out, with actives kept by preference. Unmarked numbers belong to inactive results. No stated cut-off is given here; in the data, active means survival mostly below about 52% (no sharp cut-off); inactive means mostly above about 56%.

system: DeltatarO mutant; assay: growth inhibition of S. aureus wild type versus tarO mutant, primary screen, teichoic acid synthesis inhibitors, RN4220, OD600 (AID 463173); conditions: OD600, 18 h, stronger effect = lower value, screened at 18.75 µg/mL (by protocol)

First: CCOc1ccc2nc(N3CCCC(C(=O)Nc4ccc(OC)cc4)C3)sc2c1 (stereo not drawn)
Second: COc1ccc(OCC(=O)Nc2nnc(S(=O)(=O)N3CCc4ccccc43)s2)cc1
The survival of the first is lower: 60% for the first, 70% for the second.

First: Cc1ccc(CNC(=O)c2cc(S(=O)(=O)N3CCCCCC3)cn2C)cc1
Second: COc1cccc(CNC(=O)c2cc(S(=O)(=O)N3CCCCCC3)cn2C)c1
The survival of the first is lower: 74% for the first, 82% for the second.

Going from `COc1ccccc1CNC(=O)c1cc(S(=O)(=O)N2CCCC(C)C2)cn1C` (stereo not drawn) to `CC1CCCN(S(=O)(=O)c2cc(C(=O)NCCc3ccccc3)n(C)c2)C1` (stereo not drawn), the survival falls from 93% to 73%.

First: COc1ccc(CNC(=O)CCc2c(C)c3cc4c(C)coc4cc3oc2=O)cc1
Second: COc1ccc(CNC(=O)c2cnn3c(C)c(Cc4ccc(F)cc4)c(C)nc23)cc1
The survival of the first is lower: 75% for the first, 80% for the second.

Compared with `O=S(=O)(Nc1ccc2nc(-c3cccc(Cl)c3)oc2c1)c1ccccc1`, `O=S(=O)(Nc1ccc2nc[nH]c2c1)c1ccccc1` is higher in survival: 52% for the first, 95% for the second.

Compared with `Cc1ccc(S(=O)(=O)N2CCCc3cc(NS(=O)(=O)c4ccc(F)cc4)ccc32)cc1`, `O=S(=O)(Nc1ccc(-c2ccc(N3CCCC3)nn2)cc1)c1ccc(Br)cc1` is higher in survival: 74% for the first, 94% for the second.

Going from `O=C(Nc1ccc(-c2nc3cc(NC(=O)c4ccc(F)cc4)ccc3o2)cc1)c1ccc(F)cc1` to `Cc1ccccc1C(=O)Nc1ccc(-c2nc3ccccc3o2)cc1`, the survival rises from 75% to 101%.

Compared with `O=C(O)/C=C/C(=O)Nc1ccc(-c2nc3ccccc3o2)cc1`, `COC(=O)c1ccc(-c2nc3ccc(C)cc3o2)cc1` is higher in survival: 74% for the first, 102% for the second.

Compared with `Cc1ccc(SCC(=O)Nc2ccc3oc(-c4cccc(Cl)c4)nc3c2)cc1`, `CCOc1ccc(NC(=O)CSc2oc(-c3ccco3)nc2S(=O)(=O)c2ccccc2)cc1` is higher in survival: 72% for the first, 101% for the second.

First: O=C1CC(c2cccc(O)c2)c2c(nc(SCc3ccccc3F)[nH]c2=O)N1 (stereo not drawn)
Second: O=C(c1ccccc1)N(Cc1nc2ccccc2c(=O)[nH]1)C1CCCC1
The survival of the first is higher: 106% for the first, 70% for the second.

Going from `COc1cc(NC(=O)CN2C(=O)C(c3ccc(C)cc3)=NC23CCCCCC3)cc(OC)c1` to `COc1cccc(NC(=O)c2nnn(Cc3ccc(OC)c(Br)c3)c2N)c1`, the survival falls from 83% to 57%.

Going from `O=C(COc1ccc(F)cc1)NCc1ccc2c(c1)CCN2C(=O)c1ccccc1` to `O=C(Cn1c(C(=O)NCc2ccco2)cc2sccc21)c1ccccc1`, the survival rises from 81% to 92%.

First: COc1ccc(C2CC(=O)NC(NC(=O)c3ccc(Br)cc3)=N2)c(OC)c1OC (stereo not drawn)
Second: COc1ccc(CCNC(=O)CCCn2nc(C)c3sc4ccccc4c3c2=O)cc1OC
The survival of the first is higher: 86% for the first, 83% for the second.

Compared with `CCOC(=O)N1CCc2c(sc3c2c(=O)n(-c2ccc(Cl)cc2)c(=O)n3CC(C)C)C1`, `CCOC(=O)C1=C(CN2CCC(C(=O)OCC)CC2)NC(=O)NC1c1ccc(Cl)cc1` (stereo not drawn) is higher in survival: 94% for the first, 111% for the second.

Going from `CN(C)CCNC(=O)Cn1nc(N2CCN(c3ccccc3)CC2)ccc1=O` to `COc1ccccc1CNC(=O)CN1C(=O)CCc2cc(S(=O)(=O)N3CCOCC3)ccc21`, the survival rises from 86% to 135%.

Going from `CC(=O)c1ccc(NC(=O)C2CCN(S(=O)(=O)c3ccc4[nH]c5c(c4c3)CCCCC5)CC2)cc1` to `CC(=O)c1ccc(N2CCN(S(=O)(=O)c3c(C)nc4sc(C)cn4c3=O)CC2)cc1`, the survival falls from 94% to 75%.

Going from `O=C1COc2cc(S(=O)(=O)CCC(=O)N3CCN(c4cccc(Cl)c4)CC3)c(Cl)cc2N1` to `COc1cc2[nH]c(=O)n(CCCCCC(=O)N3CCN(c4cccc(C(F)(F)F)c4)CC3)c(=O)c2cc1OC`, the survival rises from 66% to 83%.

Going from `COc1ccc(-n2nnc(C(=O)Nc3ccccc3F)c2N)cc1` to `COc1ccc(-n2nc(C(=O)Nc3ccc(C)cn3)c3c4ccccc4n(C)c3c2=O)cc1`, the survival rises from 68% to 76%.

`O=C(Nc1ccc(C(F)(F)F)cc1)C1(c2cccs2)CCOCC1` and `O=C(CSc1nc2ccncc2[nH]1)Nc1ccccc1C(F)(F)F` are the same in survival: 87% for the first, 87% for the second.

Going from `Cc1cccc(C)c1NC(=O)CCS(=O)(=O)c1cccc2nonc12` to `Cc1ccc(NC(=O)n2ncc3c(C)cccc32)c(C)c1`, the survival rises from 74% to 85%.

Compared with `Cc1ccc(Nc2ncnc3onc(C)c23)cc1Cl`, `Cc1ccc(NC(=S)N(Cc2ccco2)Cc2cc3cc(C)c(Cl)cc3[nH]c2=O)cc1` is higher in survival: 67% for the first, 82% for the second.

Compared with `Cc1ccc(C2=NC(c3ccc(F)cc3)=Nc3ccc(C)cc3N2)cc1`, `CCOc1ccc(C2C(C(N)=O)=C(C)Nc3nc(-c4cccc(Cl)c4)nn32)cc1OC` (stereo not drawn) is higher in survival: 72% for the first, 74% for the second.

Going from `O=C(NN=C1CCCCC1)c1n[nH]c2c1CCC2` to `O=C(NC1CCCCC1)N(Cc1nc2ccccc2c(=O)[nH]1)C1CCCC1`, the survival falls from 97% to 85%.

First: CCc1ccc(C(=O)c2cn(CC(=O)Nc3ccc(OC)cc3)c3cc4c(cc3c2=O)OCO4)cc1
Second: COc1ccc(CN2CCc3c(c(=O)n4ncc(C(=O)N5CCN(c6ccccc6F)CC5)c4n3C)C2)cc1
The survival of the first is lower: 81% for the first, 88% for the second.

Compared with `COc1ccccc1NC(=O)c1cc(S(=O)(=O)N(C)C2CCCCC2)ccc1F`, `COc1ccc2[nH]c(=O)c(CN(Cc3ccco3)C(=S)NC3CCCCC3)cc2c1` is lower in survival: 85% for the first, 77% for the second.

First: CCCSc1ncc(Cl)c(C(=O)Nc2sc3c(c2C(=O)OC)CCCC3)n1
Second: CCCSc1ncc(Cl)c(C(=O)Nc2sc3c(c2C(=O)NCCOC)CCCC3)n1
The survival of the first is lower: 53% for the first, 92% for the second.

Going from `CCSc1ncc(Cl)c(C(=O)Nc2sc3c(c2C(=O)NCCCOC)CCCC3)n1` to `CCOCCCNC(=O)c1c(NC(=O)c2nc(SC)ncc2Cl)sc2c1CCCC2`, the survival falls from 108% to 64%.

First: COCCCNC(=O)c1c(NC(=O)c2nc(S(C)(=O)=O)ncc2Cl)sc2c1CCCC2
Second: Cc1cccc(CSc2ncc(Cl)c(C(=O)Nc3sc4c(c3C(N)=O)CCCC4)n2)c1
The survival of the first is lower: 53% for the first, 112% for the second.

First: CCN(CC)c1nn2c(=O)c(C(=O)NCc3ccc(OC)cc3OC)cnc2s1
Second: CCC(Sc1nc2ncccc2o1)C(=O)Nc1ccc(OC)c(OC)c1 (stereo not drawn)
The survival of the first is lower: 75% for the first, 79% for the second.

Compared with `CCCN(CCC)C(=O)CSc1nc2ccccc2c(=O)n1Cc1ccco1`, `CCCCc1nc2ccccc2c(C(=O)O)c1C` is lower in survival: 83% for the first, 75% for the second.

Going from `CC(C)CC(=O)Nc1nnc(S(=O)(=O)N2CCc3ccccc32)s1` to `CCC(=O)Nc1nnc(S(=O)(=O)N2CCc3ccccc32)s1`, the survival rises from 74% to 76%.

Going from `CC(=O)NCCNC(=O)CCCc1nnc2n(C)c(=O)c3sccc3n12` to `COCCNC(=O)CCC(=O)N1Cc2cccc(OC)c2Oc2ncccc21`, the survival falls from 93% to 89%.

Compared with `COc1ccc(CCNC(=O)c2cc3n(n2)C(C(F)(F)F)CC(C2CC2)N3)cc1OC` (stereo not drawn), `O=C(Cn1c(C(=O)NCC2CCCO2)cc2sccc21)c1ccccc1` (stereo not drawn) is higher in survival: 99% for the first, 103% for the second.

Going from `Nc1nc(=S)[nH]c2c1C1(CCCC1)Cc1ccccc1-2` to `Nc1n[nH]c2c1C1(CCCC1)Cc1ccccc1-2`, the survival rises from 99% to 100%.

First: CNC(=S)N(Cc1ccco1)Cc1cc2ccc(C)cc2[nH]c1=O
Second: CCc1ccc2[nH]c(=O)c(CN(CCO)C(=S)NCc3ccco3)cc2c1
The survival of the first is higher: 99% for the first, 88% for the second.

First: Cc1ccc(-c2nnc(Nc3ccccc3)c3ccccc23)cc1S(=O)(=O)N1CCN(C)CC1
Second: Cc1c(-c2ccccc2)nc2ccccc2c1C(=O)O
The survival of the first is lower: 86% for the first, 95% for the second.

First: NC(=O)c1cc2ccc(O)cc2oc1=O
Second: O=C(NCC(c1ccco1)S(=O)(=O)c1cccs1)c1ccccc1 (stereo not drawn)
The survival of the first is higher: 74% for the first, 63% for the second.

`COc1cccc(CNC(=O)c2cc(S(=O)(=O)N3CCCCC3)cn2C)c1` was tested, and the survival was 0% (active).
In the case of `COc1ccc(CCNC(=O)c2cc(S(=O)(=O)N3CCCC(C)C3)cn2C)cc1OC` (stereo not drawn), the survival is reported as 47% (active).
For `Cc1ccc(S(=O)(=O)Nc2ccc3nc(-c4ccc(F)cc4)oc3c2)cc1`, the survival was 11% (active).
In the case of `O=S(=O)(Nc1ccc2nc(-c3ccc(F)cc3)oc2c1)c1ccccc1`, the survival is reported as 32% (active).
`O=S(=O)(Nc1ccc(-c2nc3ccccc3o2)cc1)c1ccccc1` was tested, and the survival was 24% (active).
In the case of `Cc1ccc(S(=O)(=O)Nc2ccc3nc(-c4cccc(Cl)c4)oc3c2)cc1`, the survival is reported as 28% (active).
For `CCNC(=O)c1c(NC(=O)c2nc(S(=O)(=O)CC)ncc2Cl)sc2c1CCCC2`, the survival was 34% (active).
With `CCCSc1ncc(Cl)c(C(=O)Nc2sc3c(c2C(N)=O)CCCC3)n1` the survival was 46% (active).
With `CCCSc1ncc(Cl)c(C(=O)Nc2sc3c(c2C(=O)NCC)CCCC3)n1` the survival was 45% (active).
`O=C(COc1ccc(Cl)cc1)Nc1nnc(S(=O)(=O)N2CCc3ccccc32)s1` was tested, and the survival was 6% (active).
With `O=C(COc1ccc(F)cc1)Nc1nnc(S(=O)(=O)N2CCc3ccccc32)s1` the survival was 17% (active).
In the case of `Cc1ccc(OCC(=O)Nc2nnc(S(=O)(=O)N3CCc4ccccc43)s2)cc1`, the survival is reported as 13% (active).
With `Cc1cccc(OCC(=O)Nc2nnc(S(=O)(=O)N3CCc4ccccc43)s2)c1` the survival was 16% (active).
With `N#CC1=C(N)c2ccccc2CC12CCCCC2` the survival was 31% (active).
In the case of `COc1ccc(NC(=S)N(Cc2ccco2)Cc2cc3cc(C)c(C)cc3[nH]c2=O)cc1`, the survival is reported as 38% (active).
`COc1ccc2[nH]c(=O)c(CN(Cc3ccco3)C(=S)NCc3ccco3)cc2c1` was tested, and the survival was 65% (active).
For `CCc1ccc(-c2nc3ccc(Br)cc3c(C(=O)O)c2C)s1`, the survival was 39% (active).
With `O=C(Cn1c(C(=O)N(Cc2ccco2)CC2CCCO2)cc2sccc21)c1ccccc1` (stereo not drawn) the survival was 68% (active).
With `O=C(NCc1ccccc1)N(Cc1nc2ccccc2c(=O)[nH]1)C1CCCC1` the survival was 52% (active).
